The panel holds about 83,000 compounds, 20% with a hit somewhere; the sample as a whole holds those more often.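 Values shown are percent growth following 48 h exposure of cells in 96-well plates to a single concentration of compound; below 10 was considered active.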 A number with no mark means an inactive call. Activity calls are given as the source filed them.

The test system of the assay is OVCAR-3 ovarian. The assay can be described thus: NCI-60 one-dose screen, 48 h (100 = growth as untreated, 0 = no growth, -100 = all killed). The note with it: 10 µM unless noted.
As for `CCN1C(=O)N(CC)C2C1NN=c1s/c(=C\c3cc4ccccc4[nH]3)c(=O)n12` (centres undefined), the growth was 11.7%.

`CCN(CC)CCCNCc1cc(-c2ccccc2)nc2cc(Cl)ccc12`: the growth is 61.7%.

On to `CC[C@H](CC[C@@H](C)[C@H]1CC[C@H]2[C@@H]3CC[C@@H]4CC(=O)/C(=C\c5ccncc5)C[C@]4(C)[C@H]3CC[C@]12C)C(C)C`, for which the growth is 106%.

Consider `CCN(CC)c1ccc(/C=N\NC(=O)c2cccc(Nc3ccnc(C(F)(F)F)c3)c2)c(O)c1`, for which the growth is 30.9%.

Consider `Cc1cscc(C)c1=S`, for which the growth was 121%.

Take `COC(=O)/C=C1/SC(=Nc2cccc(Cl)c2)N(CCc2c[nH]c3ccc(O)cc23)C1=O`: the growth was 3.41% (active).

`O=C(CCCCCCCCC(=O)N/N=C\c1cc(Cl)ccc1O)N/N=C\c1cc(Cl)ccc1O`: the growth is 31.4%.

Take `COc1ccc(/C=C/C(=O)c2cc3c(N)c(C(=O)Nc4ccc(OC)cc4)sc3nc2C)cc1`: the growth is 2.94% (active).

As to `CCCCCCOC(=O)CC1=C(C)/C(=C/c2[nH]c(-c3ccc[nH]3)cc2OC)N=C1C`, the growth was -93.9% (active).

For the compound `Cc1ccc(O)c(NC(=O)c2ccc(CNc3ccnc(C(F)(F)F)c3)cc2)c1`, the growth is 140%.

For the compound `O=C1/C(=C/c2ccc(Br)cc2)COc2ccc(O)c(O)c21`, the growth was -91.5% (active).

As for `O=C(/C=C/C12c3ccccc3C(c3ccccc31)C1C(=O)NC(=O)C12)c1ccc(F)cc1` (centres undefined), the growth is -10.1% (active).

In the case of `Cc1ccc(C)c2c1C(O)(C#Cc1ccccc1)c1ccccc1C2(O)C#Cc1ccccc1` (centres undefined), the growth was 63.3%.

As to `C(/C=C/c1ccccc1)=Nc1ccc(CCc2ccc(N=C/C=C/c3ccccc3)cc2)cc1`, the growth is 132%.

As for `O=C(Cn1nnc2ccccc21)Nc1ccc(-c2nc3ccccc3s2)cc1`, the growth is 90.4%.

For the compound `CCCCCCCC/C=C\CCCCCCCCOc1ccc(CC(=O)NCC[N+](C)(C)C)cc1`, the growth was 83.3%.

Regarding `COc1cc(/C=C2\CN(S(=O)(=O)c3ccc(C)cc3)C/C(=C\c3cc(CN4CCCCC4)c(O)c(OC)c3)C2=O)cc(CN2CCCCC2)c1O`, the growth is -89.4% (active).

As for `Cc1ncc(C(=O)Nc2ccc(CN3CCN(C)CC3)c(C(F)(F)F)c2)cc1C#Cc1cnc(N)c2ccncc12`, the growth is -43.6% (active).

For the compound `COc1cc(C2=NN(C(C)=O)C(c3ccc(N(C)C)cc3)C2)cc(OC)c1OC` (centres undefined), the growth was 124%.

In the case of `COC1=CC(c2ccc[nH]2)=N/C1=C\c1[nH]c(C)c(CC(=O)OCc2ccccc2)c1C`, the growth was -49.5% (active).

Consider `CCOC(=O)CSc1nc2sc3c(c2c(=O)n1-c1ccc([N+](=O)[O-])cc1)CCCCC3`, for which the growth is 51.8%.

As to `CN(C)c1ccc(C(=NO)c2ccc(N(C)C)cc2)cc1`, the growth is -15.1% (active).

As to `Cc1ccc(C(=O)c2ccc(CC(=O)N/N=C/c3ccc(O)cc3O)n2C)cc1`, the growth was 37.2%.

`N#C/C(=C\c1ccc(Br)cc1)c1cc2ccccc2[nH]1`: the growth is 107%.

For `COc1ccc(-c2cn(-c3ccc(Cl)cc3)c(SCC(=O)c3ccc([N+](=O)[O-])cc3)n2)cc1`, the growth is 106%.

Consider `COc1ccc(Cc2nnc(Nc3nc4ccccc4s3)s2)cc1`, for which the growth is 103%.

As to `CCOC(=O)c1ccc2c(c1)c1c(C)c3ccncc3c(C)c1n2C`, the growth is -20.4% (active).

Regarding `Cc1nc2sc(C(=O)Nc3cccc(Cl)c3)c(N)c2cc1C(O)c1ccccc1` (centres undefined), the growth was 6.3% (active).

For `COc1ccc(C2CC(c3ccc(Nc4nc(Nc5ccc(F)cc5)nc(Nc5ccc(F)cc5)n4)cc3)=NN2C(C)=O)cc1` (centres undefined), the growth is 97.9%.

For `N#Cc1c(NC(=O)c2cccs2)[n+]([O-])c2ccc(Cl)cc2[n+]1[O-]`, the growth was 81.5%.

On to `CC(C)(C)c1cc(C=Nc2cccc(C(F)(F)F)c2)c(O)c(C(C)(C)C)c1`, for which the growth was 95%.

As for `N=c1sc(Cc2cc(Cl)ccc2Cl)cn1CC(=O)c1ccccc1`, the growth was 45.4%.

Turning to `COc1ccc(Nc2ncc(C(N)=O)c(NCCCNC(=O)C3CCC3)n2)cc1`, the growth is 88.8%.

As to `Cc1nn(-c2ccccc2)c(/N=C/N(C)C)c1/C=C/C(=O)c1ccc(Cl)cc1`, the growth is 103%.

Consider `COc1ccc2cc(-c3ccc(-c4ccc(C(=N)N)s4)s3)ccc2c1`, for which the growth is -61.1% (active).

Take `O=C1c2cccnc2C(=O)c2c1c(C(=O)OCCCN1CCCCC1)c1ccccn21`: the growth is 0.168% (active).

Consider `O[C@@H](c1cc(C(F)(F)F)nc2c(C(F)(F)F)cccc12)[C@H]1CCCCN1`, for which the growth was 63.1%.

For the compound `Cc1[nH]c(/C=C/C(=O)c2ccc(C(F)(F)F)c(F)c2)c(C)c1C(=O)NCC(C)C`, the growth is 112%.

For the compound `CCCCCCCCn1ccc2cc(NC(=O)Cn3cc(CN4CCCCCC4)nn3)ccc21`, the growth was 10.1%.

These data come from PubChem BioAssay (NCI).
